Screens (PubChem BioAssay)
Rab9 prom act – qHTS Assay for Rab9 Promoter Activators; Huh7 Rab9 promoter-luciferase reporter, luminescence, 24 h; Potency, µM (series often up to 9.22 µM), actives largely listed as activators; actives 2.8% (n = 320,000); note: nearly all actives have a fitted effect of over 60% in size
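Luminescence read-out: Huh7 cells stably expressing Rab9-luciferase, treated 24 h with compound at 37 °C, then lysed with luciferase reagent for 10 min at ambient before reading.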
SMN2 splice up – qHTS Assay for Enhancers of SMN2 Splice Variant Expression | HEK293 SMN2-luciferase splicing reporter, luminescence, 30-36 h | Potency, µM (top dose mostly 46.1 µM), hits mostly activators | AID 1458, 2008 | actives 2.8% (n = 210,000); note: nearly all actives have a fitted effect of over 55% in size
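HEK293 cells carry an SMN2 […]–luciferase reporter in which exon 7 inclusion puts luciferase in frame. Cells were plated 10-12 h before compound addition, then incubated 30-36 h at 37C. ONE-Glo luminescence was read; sodium butyrate at 4.5 mM final served as control.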
FLuc counter – qHTS profiling assay for firefly luciferase inhibitor/activator using purifed enzyme and Km concentrations of substrates (counterscreen for miR-21 project); Luciferin 4-monooxygenase (Photinus pyralis), P08659; AID 588342, 2011; purified FLuc, Km substrates, luminescence inhibition; Potency, µM (series often up to 57.5 µM), most hits filed as inhibitors; actives 6.9% (n = 360,000); note: nearly all actives have a fitted effect of over 55% in size
Target sequence (P08659 whole entry, looked up): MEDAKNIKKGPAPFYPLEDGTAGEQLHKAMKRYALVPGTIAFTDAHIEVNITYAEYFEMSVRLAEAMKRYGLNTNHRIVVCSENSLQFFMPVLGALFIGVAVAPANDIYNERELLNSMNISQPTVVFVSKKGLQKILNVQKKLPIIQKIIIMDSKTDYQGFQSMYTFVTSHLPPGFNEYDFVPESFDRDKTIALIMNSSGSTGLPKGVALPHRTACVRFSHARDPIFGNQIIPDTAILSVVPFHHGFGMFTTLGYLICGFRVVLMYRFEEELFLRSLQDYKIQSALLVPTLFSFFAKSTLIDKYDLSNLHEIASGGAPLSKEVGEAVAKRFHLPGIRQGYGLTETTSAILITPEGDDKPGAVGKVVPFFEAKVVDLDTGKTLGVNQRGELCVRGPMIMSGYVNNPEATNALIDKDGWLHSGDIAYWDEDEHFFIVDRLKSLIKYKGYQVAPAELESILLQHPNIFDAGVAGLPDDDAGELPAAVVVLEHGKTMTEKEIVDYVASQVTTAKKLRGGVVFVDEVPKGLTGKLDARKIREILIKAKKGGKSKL
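Purified P. pyralis luciferase, 10 nM final, with Km-level 10 uM D-luciferin and 10 uM ATP in 50 mM Tris acetate pH 7.5, 10 mM Mg acetate, 0.01% Tween-20, 0.05% BSA; 6-point qHTS titration about 60 µM downward; luminescence read.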
NPC1 prom act – qHTS Assay for NPC1 Promoter Activators. Potency, µM (titrated, usually from 9.22 µM), actives largely listed as activators. AID 485313, 2010. Huh7 NPC1 promoter luciferase reporter, 24 h. actives 2.4% (n = 320,000); note: nearly all actives have a fitted effect of over 60% in size
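Luminescence from an NPC1 promoter-driven luciferase reporter in stably transfected Huh7 cells was measured after 24 h compound treatment at 37 °C, followed by 10 min ambient incubation with luciferase detection reagent.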
ELG1 genotoxic – qHTS screen for small molecules that induce genotoxicity in human embryonic kidney (HEK293T) cells expressing luciferase-tagged ELG1; HEK293T ELG1-luciferase reporter, luminescence, 16 h; Potency, µM (highest dose often 46 µM), most hits filed as activators; AID 504466, 2011; actives 1.3% (n = 330,000); note: nearly all actives have a fitted effect of over 60% in size
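Cells (2,000/well) expressing the ELG1-luciferase fusion are dosed by pin tool and kept 16 hr at 37 °C, 5% CO2. Signal comes from ONE-Glo luciferase reagent after 30 min at room temperature.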
Luc counter – Counterscreen for Luciferase (Kinase-Glo TM) Inhibition | Luciferin 4-monooxygenase (Photuris pensylvanica), Q27757 | Kinase-Glo luciferase, ATP luminescence, 8 min | Potency, µM (titrated, usually from 38.3 µM), most hits filed as inhibitors | actives 0.28% (n = 200,000); note: nearly all actives have a fitted effect of over 60% in size
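Kinase-Glo luciferase light output from ATP and luciferin was measured with 10 uM ATP, within the enzyme's linear range. Buffer: 50 mM imidazole pH 7.2, 50 mM KCl, 7 mM MgCl2, 0.01% Tween 20, 0.05% BSA; luminescence read after 8 min at ambient temperature.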
Each line names hits and unclear results; the compound was inactive in the other large screens. In the library only some 7.4% were active in any assay of this set; here they are far more common. Calls come from the whole dose curve; as a rule, active = well fitted curve in the direction sought with a large enough effect; inconclusive = small, poorly fitted or top-dose-only effect, or another doubt; inactive = no such curve, though single readings can be large; an effect the other way counts as inactive or inconclusive.

CC1CCCCN1C(=O)c1ccc2c(c1)N(Cc1ccc(Cl)cc1)C(=O)c1ccccc1S2=O (stereo not given)	none (no result: Rab9 prom act, NPC1 prom act, ELG1 genotoxic, Luc counter)
Cc1ccnc(NC(=O)c2cnc(Cl)c(Cl)c2)c1	FLuc counter 16.9µM, ELG1 genotoxic inconclusive (no result: SMN2 splice up, Luc counter)
Oc1ccc(/C=N/NC(=S)NC2CC3CCC2C3)cc1 (stereo not given)	Rab9 prom act inconclusive, FLuc counter inconclusive, NPC1 prom act 3.16µM, ELG1 genotoxic inconclusive (no result: SMN2 splice up, Luc counter)
COC(=O)Nc1nnc(-c2ccco2)s1	none (no result: SMN2 splice up, Luc counter)
COC(=O)c1ccc(CN2CCN(CC=C(C)C)C(CCO)C2)cc1 (stereo not given)	FLuc counter 17µM (no result: SMN2 splice up)
O=C(N/N=C/C1CC2CCC1C2)c1ccc2c(c1)OCO2 (stereo not given)	FLuc counter 13.5µM
CCCCc1nn2c(=O)cc(COC(=O)c3ccccc3NC(=O)c3ccccc3OC)nc2s1	none (no result: Rab9 prom act, SMN2 splice up, NPC1 prom act, ELG1 genotoxic, Luc counter)
Cc1cccc(CCNc2ncnc3onc(-c4ccc(Cl)cc4)c23)c1	none (no result: Rab9 prom act, NPC1 prom act, ELG1 genotoxic, Luc counter)
CCCOc1c(Cl)cc(C(=O)N(Cc2cccc(OC)c2)C2CCS(=O)(=O)C2)cc1Cl (stereo not given)	none (no result: Rab9 prom act, NPC1 prom act, ELG1 genotoxic, Luc counter)
O=C(NC(=S)Nc1ccc2c(c1)OCCO2)c1ccco1	Rab9 prom act 1µM, FLuc counter 1.7µM, NPC1 prom act inconclusive, ELG1 genotoxic inconclusive (no result: SMN2 splice up, Luc counter)
CCC(=O)Nc1ccc(NC(=O)c2cc3ccccc3o2)cc1	Rab9 prom act inconclusive, SMN2 splice up inconclusive, FLuc counter inconclusive, NPC1 prom act inconclusive
O=C(Nc1ccccc1F)Nc1ccccc1F	Rab9 prom act 2.51µM, SMN2 splice up 12.6µM, FLuc counter 15.1µM, NPC1 prom act inconclusive
COc1ccc(C(=O)Nc2ccccc2C(=O)Nc2cccnc2)cc1	FLuc counter 4.3µM, ELG1 genotoxic inconclusive (no result: SMN2 splice up, Luc counter)
CCc1ccc(NC(=O)CCC(=O)c2ccc(C)cc2)cc1	none (no result: SMN2 splice up, Luc counter)
Cc1ccc(NC(=O)c2cc3ccccc3o2)cc1S(=O)(=O)N(C)C	Rab9 prom act 2.51µM, SMN2 splice up 12.6µM, FLuc counter 0.849µM, NPC1 prom act 3.16µM, ELG1 genotoxic 2.59µM
COc1c(O)cc2c(c1O)C(=O)CC(c1ccccc1)O2 (stereo not given)	Rab9 prom act inconclusive, FLuc counter 9.53µM, NPC1 prom act inconclusive, ELG1 genotoxic inconclusive (no result: SMN2 splice up, Luc counter)
Cc1ccccc1OCc1ccc(-c2nc(C#N)c(NCc3cccnc3)o2)o1	none (no result: Rab9 prom act, SMN2 splice up, NPC1 prom act, ELG1 genotoxic, Luc counter)
COc1cccc(NC(=O)c2ccccc2)c1	Rab9 prom act 1.8µM, FLuc counter 11µM, NPC1 prom act 2.8µM, ELG1 genotoxic inconclusive (no result: SMN2 splice up, Luc counter)
NC(=O)[C@H]1CC2(CC(c3cccc(NC(=O)COc4ccc(Cl)cc4)c3)=NO2)CN1C(=O)Cc1ccc([N+](=O)[O-])cc1 (stereo not given in full)	FLuc counter 9.53µM (no result: SMN2 splice up, Luc counter)
O=C(Nc1cccc(NC(=O)c2sc3ccccc3c2Cl)c1)c1ccco1	FLuc counter 2.69µM
Cc1ccc(NC(=O)CCCc2nnc3n(C)c(=O)c4sccc4n23)cc1F	none (no result: Rab9 prom act, NPC1 prom act, ELG1 genotoxic, Luc counter)
COc1cc(C(=O)Nc2cc(C)ccn2)cc(OC)c1OC	none
O=C(COc1ccc(Br)cc1)Nc1ccncc1	FLuc counter inconclusive
O=C(CC(=O)N/N=C/c1ccc(F)cc1)N/N=C/c1ccc(F)cc1	FLuc counter 15µM (no result: SMN2 splice up, Luc counter)
Cc1ccnc(NC(=O)CNC(=O)c2sc3ccccc3c2Cl)c1	FLuc counter 12µM, ELG1 genotoxic 10µM (no result: SMN2 splice up, Luc counter)
COc1ccc(-c2c(C)nn3c(N4CCN(c5ccccc5)CC4)cc(C)nc23)cc1OC	none (no result: Rab9 prom act, NPC1 prom act, ELG1 genotoxic, Luc counter)
Cc1ccc(C(=O)Cn2nnc3ccccc32)cc1C	Rab9 prom act 0.794µM, SMN2 splice up inconclusive, FLuc counter 4.78µM, NPC1 prom act 1.41µM, ELG1 genotoxic inconclusive
O=C(CNC(=O)c1ccccc1)OCc1nc2ccccc2s1	FLuc counter 9.5µM, ELG1 genotoxic inconclusive (no result: SMN2 splice up, Luc counter)
CN(C)S(=O)(=O)c1cccc(NC(=S)N/N=C/c2ccco2)c1	FLuc counter inconclusive (no result: SMN2 splice up, Luc counter)
COc1ccc(OC)c(C(=O)COC(=O)c2cccnc2Cl)c1	FLuc counter inconclusive
COc1ccc(-c2cc(OC(=O)c3ccc(F)cc3)c3c(C)oc(C)c3c(=O)c2)cc1OC	none (no result: Rab9 prom act, NPC1 prom act, ELG1 genotoxic, Luc counter)
COc1ccc(C)cc1NC(=S)NNC(=O)c1c(Br)cnn1C	FLuc counter 27µM
